# Values without a mark were called inactive. Inconclusive results are not listed. Where a call stands in place of a potency, no number is given. Activity calls are given as the source filed them. Unless noted, calls follow the shape of the dose curve; as a rule, active = well fitted curve in the direction sought with a large enough effect; inconclusive = small, poorly fitted or top-dose-only effect, or another doubt; inactive = no such curve, though single readings can be large; an effect the other way counts as inactive or inconclusive.
# Legend:
# [1] = tested on: PA-1; assay: Primary qHTS to identify gynecologic anti-cancer compounds using libraries of approved drugs and bioactive compounds (AID 1345084); settings: Gynecologic cancer cell panel viability, ATPlite luminescence, 48 h; series mostly up to 57.5 µM; also: nearly all actives have a fitted effect of over 55% in size
# Summary of the method: (§1)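 Luminescence from the ATPlite ATP-monitoring reagent indicates viable cell number; lower signal means cytotoxicity. Cells received compound 16 h after seeding and were exposed for 48 h across five concentrations.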
# [2] = tested on: SKOV3; assay: as above; settings: Gynecologic cancer cell panel viability, ATPlite luminescence, 48 h; series mostly up to 57.5 µM
# Summary of the method: as §1
# [3] = tested on: Tov-21-G; assay: as above; settings: Gynecologic cancer cell panel viability, ATPlite luminescence, 48 h; series mostly up to 57.5 µM
# Summary of the method: as §1
# [4] = tested on: Tov112D; assay: as above; settings: Gynecologic cancer cell panel viability, ATPlite luminescence, 48 h; series mostly up to 57.5 µM
# Summary of the method: as §1
# [5] = Drug repurposing screens with cells derived from glioblastoma tumor samples (AID 1345199); settings: GBM patient neurospheres viability, ATP luminescence, 48 h; also: nearly all actives have a fitted effect of over 40% in size; also: potency is read from the fitted curve at half-maximal effect
# Summary of the method: (§2)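 Primary testing used CD133+ neurospheres from four GBM patients, seven concentrations, 48 h exposure and ATP-based viability; confirmation added three slower-growing patient lines.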
# [6] = tested on: astro; assay: as above; settings: viability, ATP luminescence, 48 h; series mostly up to 45.9 µM
# Summary of the method: as §2
# [7] = biological target: Nuclear receptor subfamily 1 group I member 2 (Rattus norvegicus) (UniProt Q9R1A7); assay: qHTS assay for small molecule activators of the rat pregnane X receptor (rPXR) signaling pathway (AID 651751; call rule not given here); settings: rPXR reporter cells, luciferase (One-Glo), 24 h
# Nuclear receptor subfamily 1 group I member 2 (Rattus norvegicus), sequence (Q9R1A7 whole entry, looked up): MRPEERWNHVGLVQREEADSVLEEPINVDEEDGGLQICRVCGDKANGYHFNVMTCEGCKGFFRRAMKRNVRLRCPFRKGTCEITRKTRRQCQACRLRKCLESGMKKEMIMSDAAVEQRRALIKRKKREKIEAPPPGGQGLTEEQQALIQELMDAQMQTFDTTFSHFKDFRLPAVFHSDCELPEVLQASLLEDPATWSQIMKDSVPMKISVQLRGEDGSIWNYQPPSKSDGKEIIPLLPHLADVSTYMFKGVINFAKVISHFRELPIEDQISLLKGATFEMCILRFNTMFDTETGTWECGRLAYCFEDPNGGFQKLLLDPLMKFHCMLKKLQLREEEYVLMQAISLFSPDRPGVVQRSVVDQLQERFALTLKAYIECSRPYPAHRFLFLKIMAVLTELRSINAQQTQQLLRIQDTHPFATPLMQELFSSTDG
# [8] = qHTS assay for small molecule activators of the human pregnane X receptor (PXR) signaling pathway (AID 720659; call rule not given here); settings: DPX-2 HepG2 CYP3A4-luciferase, 24 h; series mostly up to 92.3 µM
# [9] = at 45.9 µM (top of the series), tumour line B
# [10] = at 45.9 µM (top of the series), tumour line D
# [11] = at 46 µM (top of the series), tumour line A
structure (smiles),measurement,setting,value
COP(=O)(OC)OC=C(Cl)Cl,Potency,[1],inactive
same,Potency,[2],inactive
same,Potency,[3],inactive
same,Potency,[4],inactive
same,Potency,[5]; tumour line A,7.08 µM (active)
CN1C2CCC(C)(C)C1CC(OC(=O)C(O)(c1cccs1)c1cccs1)C2 (configuration not stated),Potency,[1],inactive
same,Potency,[2],inactive
same,Potency,[3],inactive
same,Potency,[4],inactive
CCCC[N+]1(C)[C@@H]2CC(OC(=O)[C@H](CO)c3ccccc3)C[C@H]1[C@@H]1O[C@@H]12 (some centres not stated),Potency,[1],inactive
same,Potency,[2],inactive
same,Potency,[3],inactive
same,Potency,[4],inactive
same,"activity, negative = cell killing",[5]; [9],-7.47%
CCOC(=O)C1(c2ccccc2)CCN(CCc2ccc(N)cc2)CC1,Potency,[1],inactive
same,Potency,[2],inactive
same,Potency,[3],inactive
same,Potency,[4],inactive
Nc1ccc(Cl)cc1C(=O)c1ccccc1F,Potency,[1],inactive
same,Potency,[2],inactive
same,Potency,[3],inactive
same,Potency,[4],inactive
O=C1CN2CCOC2(c2ccccc2Cl)c2cc(Cl)ccc2N1 (configuration not stated),Potency,[1],inactive
same,Potency,[2],inactive
same,Potency,[3],inactive
same,Potency,[4],inactive
Nc1ccccc1C(=O)OCC(O)CO (configuration not stated),Potency,[1],inactive
same,Potency,[2],inactive
same,Potency,[3],inactive
same,Potency,[4],inactive
COc1cc(CC#N)cc(OC)c1OC,Potency,[1],inactive
same,Potency,[2],inactive
same,Potency,[3],inactive
same,Potency,[4],inactive
CCOC(=O)NC(O)C(Cl)(Cl)Cl (configuration not stated),Potency,[1],inactive
same,Potency,[2],inactive
same,Potency,[3],inactive
same,Potency,[4],inactive
same,"activity, negative = cell killing",[5]; [9],-7.26%
same,"activity, negative = cell killing",[5]; [10],-2.34%
same,"activity, negative = cell killing",[5]; [11],-17.3%
same,Potency,[6],inactive
COc1cc(C[C@@H](C)N)c(OC)cc1Br,Potency,[1],inactive
same,Potency,[2],inactive
same,Potency,[3],inactive
same,Potency,[4],inactive
same,"activity, negative = cell killing","[5]; at 108 µM (top of the series), tumour line B",-21.6%
same,Potency,[5]; tumour line A,35.5 µM (active)
CC(C)[N+](C)(CCC(C(N)=O)(c1ccccc1)c1ccccc1)C(C)C,Potency,[1],inactive
same,Potency,[2],inactive
same,Potency,[3],inactive
same,Potency,[4],inactive
same,"activity, negative = cell killing","[5]; at 21.2 µM (top of the series), tumour line B",-18%
same,"activity, negative = cell killing","[5]; at 21.2 µM (top of the series), tumour line D",-25.8%
C=CCN1CC[C@]23CCCC[C@H]2[C@H]1Cc1ccc(O)cc13,Potency,[1],inactive
same,Potency,[2],inactive
same,Potency,[3],inactive
same,Potency,[4],inactive
same,"activity, negative = cell killing",[5]; [11],29%
same,Potency,[5]; tumour line B,35.5 µM (active)
CCNc1nc(Cl)nc(NCC)n1,Potency,[1],inactive
same,Potency,[2],inactive
same,Potency,[3],inactive
same,Potency,[4],inactive
same,"activity, negative = cell killing",[5]; [9],-2.74%
same,"activity, negative = cell killing",[5]; [10],-21.4%
same,"activity, negative = cell killing",[5]; [11],-24.7%
same,Potency,[6],inactive
same,max response,[7],-3.28%
same,outcome,[8],inactive
OC(O)C(Cl)(Cl)Cl,Potency,[1],inactive
same,Potency,[2],inactive
same,Potency,[3],inactive
same,Potency,[4],inactive
same,"activity, negative = cell killing",[5]; [9],-7.9%
same,"activity, negative = cell killing",[5]; [10],-0.425%
same,"activity, negative = cell killing",[5]; [11],-19%

# — PubChem BioAssay (NCATS)
